# Source: publication PMC7862700, “An all-to-all approach to the identification of sequence-specific readers for epigenetic DNA modifications on cytosine”
# Columns and labels:
# Assay in all cases: DAPPL (digital affinity profiling via proximity ligation, sequencing); 10 mM Tris-HCl pH 7.5, 50 mM NaCl, 1 mM DTT, 4% glycerol, room temperature, 30 min; GST-TFs on glutathione beads, 16-mer random dsDNA library, 0.1% formaldehyde crosslink after washing; high values mean tight binding
# FEV = molecular target: T1, FEV (Homo sapiens, UniProt Q99581 1-238); conditions: protein: recombinant; tags: N-terminal GST; dsDNA, one strand shown
# T1 sequence: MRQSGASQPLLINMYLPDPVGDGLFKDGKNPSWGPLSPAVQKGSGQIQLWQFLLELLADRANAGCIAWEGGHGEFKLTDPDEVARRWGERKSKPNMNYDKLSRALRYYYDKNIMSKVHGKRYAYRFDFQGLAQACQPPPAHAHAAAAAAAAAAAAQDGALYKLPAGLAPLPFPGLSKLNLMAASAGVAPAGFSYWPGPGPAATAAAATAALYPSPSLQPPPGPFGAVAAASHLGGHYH
# Method in brief: (§1)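 Binding signal is each hexamer's read frequency for a factor divided by its frequency in the tag-only sample. The factors were GST-fused human transcription factors from yeast, captured on glutathione beads, DNA-barcoded and pooled with that sample. Pools were incubated with 200 nmole of a random double-stranded 16-mer DNA library in Tris/NaCl/DTT/glycerol buffer at room temperature for 30 min, then washed, crosslinked with 0.1% formaldehyde, proximity-ligated with BsaI/T4 ligase (1 h, 37 °C), PCR-amplified and sequenced on an Illumina NextSeq500.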
# ETV5 = ETV5 (Homo sapiens, UniProt P41161 1-510); conditions: protein: recombinant; tags: N-terminal GST; dsDNA, one strand shown
# Sequence of ETV5 (P41161 whole entry): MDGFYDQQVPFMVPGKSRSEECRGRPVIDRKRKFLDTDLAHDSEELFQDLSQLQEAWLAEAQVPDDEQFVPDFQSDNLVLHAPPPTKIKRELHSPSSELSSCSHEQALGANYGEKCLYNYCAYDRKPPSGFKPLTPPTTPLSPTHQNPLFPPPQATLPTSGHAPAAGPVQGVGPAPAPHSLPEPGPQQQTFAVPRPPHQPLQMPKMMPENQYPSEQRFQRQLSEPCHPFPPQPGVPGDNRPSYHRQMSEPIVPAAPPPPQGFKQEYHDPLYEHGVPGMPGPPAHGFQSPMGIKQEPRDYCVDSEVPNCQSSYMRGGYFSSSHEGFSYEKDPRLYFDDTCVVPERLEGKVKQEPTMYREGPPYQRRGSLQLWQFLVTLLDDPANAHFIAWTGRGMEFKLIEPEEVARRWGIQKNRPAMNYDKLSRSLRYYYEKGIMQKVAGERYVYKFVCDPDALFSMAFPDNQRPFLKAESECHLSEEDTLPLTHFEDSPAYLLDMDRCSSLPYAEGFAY
# Method in brief: as §1
# HSF1 = HSF1 (Homo sapiens, UniProt Q00613 1-529); conditions: protein: recombinant; tags: N-terminal GST; chain copies: 3; dsDNA, one strand shown
# Sequence of HSF1 (Q00613 whole entry): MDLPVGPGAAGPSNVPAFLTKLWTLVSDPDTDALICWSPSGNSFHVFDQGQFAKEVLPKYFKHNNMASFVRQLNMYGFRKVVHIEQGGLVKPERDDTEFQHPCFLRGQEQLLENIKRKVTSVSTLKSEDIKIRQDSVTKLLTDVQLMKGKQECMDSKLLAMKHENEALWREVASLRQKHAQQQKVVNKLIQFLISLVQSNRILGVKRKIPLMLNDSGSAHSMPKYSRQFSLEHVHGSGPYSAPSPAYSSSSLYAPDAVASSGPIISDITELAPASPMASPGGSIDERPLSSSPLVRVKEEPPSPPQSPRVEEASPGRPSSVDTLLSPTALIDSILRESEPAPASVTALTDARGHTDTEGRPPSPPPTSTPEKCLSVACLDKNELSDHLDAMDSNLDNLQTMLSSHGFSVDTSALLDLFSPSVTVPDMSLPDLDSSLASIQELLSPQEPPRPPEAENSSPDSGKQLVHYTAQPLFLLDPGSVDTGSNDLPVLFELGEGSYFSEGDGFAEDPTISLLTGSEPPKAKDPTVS
# Method in brief: as §1
# SPIC = molecular target: T2, SPIC (Homo sapiens, UniProt Q8N5J4 1-248); conditions: protein: recombinant; tags: N-terminal GST; dsDNA, one strand shown
# T2 sequence: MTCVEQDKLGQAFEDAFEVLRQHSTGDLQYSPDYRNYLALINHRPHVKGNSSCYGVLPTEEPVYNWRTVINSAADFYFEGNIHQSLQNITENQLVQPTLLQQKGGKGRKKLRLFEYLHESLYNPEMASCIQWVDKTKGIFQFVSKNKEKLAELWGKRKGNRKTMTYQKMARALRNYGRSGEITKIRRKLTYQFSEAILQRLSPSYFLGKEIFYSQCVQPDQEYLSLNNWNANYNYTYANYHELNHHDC
# Method in brief: as §1
# ELF4 = ELF4 (Homo sapiens, UniProt Q99607 1-663); conditions: protein: recombinant; tags: N-terminal GST; dsDNA, one strand shown
# Sequence of ELF4 (Q99607 whole entry): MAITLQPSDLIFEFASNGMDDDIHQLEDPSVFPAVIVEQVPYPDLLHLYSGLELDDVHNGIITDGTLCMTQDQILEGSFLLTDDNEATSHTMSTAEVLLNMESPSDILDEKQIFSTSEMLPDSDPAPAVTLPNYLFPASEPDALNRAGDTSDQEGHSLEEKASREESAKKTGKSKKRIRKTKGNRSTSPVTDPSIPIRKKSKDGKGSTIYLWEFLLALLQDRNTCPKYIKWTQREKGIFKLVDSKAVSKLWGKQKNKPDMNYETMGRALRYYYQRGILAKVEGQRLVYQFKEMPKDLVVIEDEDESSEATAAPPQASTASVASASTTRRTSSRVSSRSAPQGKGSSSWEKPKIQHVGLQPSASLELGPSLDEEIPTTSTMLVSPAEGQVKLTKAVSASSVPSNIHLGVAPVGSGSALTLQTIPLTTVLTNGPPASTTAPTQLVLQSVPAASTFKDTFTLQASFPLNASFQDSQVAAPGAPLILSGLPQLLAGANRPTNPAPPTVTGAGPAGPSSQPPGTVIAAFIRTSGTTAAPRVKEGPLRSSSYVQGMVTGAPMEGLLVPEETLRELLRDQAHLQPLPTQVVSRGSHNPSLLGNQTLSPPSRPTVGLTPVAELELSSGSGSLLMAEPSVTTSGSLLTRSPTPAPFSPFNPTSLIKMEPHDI
# Method in brief: as §1
# ELK4 = molecular target: T3, ELK4 (Homo sapiens, UniProt P28324-2 1-405); conditions: protein: recombinant; tags: N-terminal GST; dsDNA, one strand shown
# T3 sequence: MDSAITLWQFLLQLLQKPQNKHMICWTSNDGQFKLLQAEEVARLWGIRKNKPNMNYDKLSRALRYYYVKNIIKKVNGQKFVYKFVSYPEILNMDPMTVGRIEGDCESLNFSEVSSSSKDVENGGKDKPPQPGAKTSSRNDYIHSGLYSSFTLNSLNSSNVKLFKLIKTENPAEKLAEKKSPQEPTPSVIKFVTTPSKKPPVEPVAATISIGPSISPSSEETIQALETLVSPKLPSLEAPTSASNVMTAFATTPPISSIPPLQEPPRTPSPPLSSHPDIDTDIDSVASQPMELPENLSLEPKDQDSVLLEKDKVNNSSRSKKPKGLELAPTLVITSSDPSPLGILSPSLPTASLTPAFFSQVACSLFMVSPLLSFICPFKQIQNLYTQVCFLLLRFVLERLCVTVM
# Method in brief: as §1
# ETV2 = molecular target: T4, ETV2 (Homo sapiens, UniProt O00321 1-342); conditions: protein: recombinant; tags: N-terminal GST; dsDNA, one strand shown
# T4 sequence: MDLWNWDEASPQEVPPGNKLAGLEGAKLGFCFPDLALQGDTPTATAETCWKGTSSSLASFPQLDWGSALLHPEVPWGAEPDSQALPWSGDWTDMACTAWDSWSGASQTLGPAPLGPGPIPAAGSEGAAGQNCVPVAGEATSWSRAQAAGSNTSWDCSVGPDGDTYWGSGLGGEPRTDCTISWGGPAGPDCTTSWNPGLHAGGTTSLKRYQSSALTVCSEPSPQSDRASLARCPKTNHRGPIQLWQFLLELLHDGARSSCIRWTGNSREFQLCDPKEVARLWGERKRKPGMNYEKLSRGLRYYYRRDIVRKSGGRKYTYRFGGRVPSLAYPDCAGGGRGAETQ
# Method in brief: as §1
# ELF3 = molecular target: T5, ELF3 (Homo sapiens, UniProt P78545 1-371); conditions: protein: recombinant; tags: N-terminal GST; dsDNA, one strand shown
# T5 sequence: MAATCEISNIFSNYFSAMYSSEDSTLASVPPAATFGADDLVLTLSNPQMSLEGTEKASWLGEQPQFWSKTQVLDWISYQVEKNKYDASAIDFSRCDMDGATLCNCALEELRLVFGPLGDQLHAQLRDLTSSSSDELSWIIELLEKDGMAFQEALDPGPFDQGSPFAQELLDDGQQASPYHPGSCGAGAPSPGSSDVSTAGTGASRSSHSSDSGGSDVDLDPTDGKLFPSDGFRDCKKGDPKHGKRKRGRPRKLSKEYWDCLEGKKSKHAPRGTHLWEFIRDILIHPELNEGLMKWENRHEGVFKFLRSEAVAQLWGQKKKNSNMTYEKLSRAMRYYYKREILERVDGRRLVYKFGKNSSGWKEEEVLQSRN
# Method in brief: as §1
# CRX = CRX (Homo sapiens, UniProt O43186 1-299); conditions: protein: recombinant; tags: N-terminal GST; dsDNA, one strand shown
# Sequence of CRX (O43186 whole entry): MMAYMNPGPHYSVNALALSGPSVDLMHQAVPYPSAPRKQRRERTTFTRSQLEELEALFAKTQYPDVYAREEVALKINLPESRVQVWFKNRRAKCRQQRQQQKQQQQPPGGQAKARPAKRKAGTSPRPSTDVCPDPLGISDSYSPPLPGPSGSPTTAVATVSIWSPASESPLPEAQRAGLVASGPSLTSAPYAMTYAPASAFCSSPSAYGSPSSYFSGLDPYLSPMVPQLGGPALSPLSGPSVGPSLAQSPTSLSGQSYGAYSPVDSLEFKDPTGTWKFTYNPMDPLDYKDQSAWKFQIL
# Method in brief: as §1
sequence,measurement,setting,value
GGGTTT,binding signal,FEV,"1.06 fold enrichment (6-mer frequency, TF over GST control)"
same,binding signal,ETV5,"1.08 fold enrichment (6-mer frequency, TF over GST control)"
same,binding signal,HSF1,"1.12 fold enrichment (6-mer frequency, TF over GST control)"
same,binding signal,SPIC,"1.16 fold enrichment (6-mer frequency, TF over GST control)"
same,binding signal,ELF4,"1.2 fold enrichment (6-mer frequency, TF over GST control)"
same,binding signal,ELK4,"1.12 fold enrichment (6-mer frequency, TF over GST control)"
same,binding signal,ETV2,"1.33 fold enrichment (6-mer frequency, TF over GST control)"
same,binding signal,ELF3,"1.05 fold enrichment (6-mer frequency, TF over GST control)"
same,binding signal,CRX,"1.25 fold enrichment (6-mer frequency, TF over GST control)"
